Experimental data taken from PubChem BioAssay AID1159580 (chemical genetic matrix, 2015).
“And” between values parts separate entries of the source, which are not always exact repeats. Identical values can stand only once. The whole screen tested about 5,500 compounds, of which about 2,000 (36%) were called active. Inconclusive results (about 18%) are left out. No stated cut-off is given here; in the data, active means normalized growth mostly below about 0.91 (no sharp cut-off); inconclusive means no clear call, values can overlap the other calls; inactive means mostly above about 0.92. Some of the results follow.

Test: chemical genetic growth profiling, strain panel (AID 1159580);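 further: tested at 20 µM; growth read once vehicle control cultures reached saturation at 30 °C; 1 = growth at the plate median or of vehicle wells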
Details: growth OD
[1] = S. cerevisiae deletion strains, locus YBR229C, strain ROT2, stronger effect = lower value
[2] = S. cerevisiae deletion strains, locus YCL061C, strain MRC1, stronger effect = lower value
[3] = S. cerevisiae deletion strains, locus YDL101C, strain DUN1, stronger effect = lower value
[4] = S. cerevisiae deletion strains, locus YDL134C, strain PPH21, stronger effect = lower value
[5] = S. cerevisiae deletion strains, locus YDR150W, strain NUM1, stronger effect = lower value
[6] = S. cerevisiae deletion strains, locus YEL061C, strain CIN8, stronger effect = lower value
[7] = S. cerevisiae deletion strains, locus YGR078C, strain PAC10, stronger effect = lower value
[8] = S. cerevisiae deletion strains, locus YHR030C, strain SLT2, stronger effect = lower value
[9] = S. cerevisiae deletion strains, locus YHR087W, strain rtc3, stronger effect = lower value
[10] = S. cerevisiae deletion strains, locus YJR043C, strain POL32, stronger effect = lower value
[11] = S. cerevisiae deletion strains, locus YJR075W, strain HOC1, stronger effect = lower value
[12] = S. cerevisiae deletion strains, locus YLR039C, strain RIC1, stronger effect = lower value
[13] = S. cerevisiae deletion strains, locus YLR058C, strain SHM2 (second series), stronger effect = lower value
[14] = S. cerevisiae deletion strains, locus YLR085C, strain ARP6, stronger effect = lower value
[15] = S. cerevisiae deletion strains, locus YLR262C, strain YPT6, stronger effect = lower value
[16] = S. cerevisiae deletion strains, locus YML094W, strain GIM5, stronger effect = lower value
[17] = S. cerevisiae deletion strains, locus YMR219W, strain ESC1, stronger effect = lower value
[18] = S. cerevisiae deletion strains, locus YMR263W, strain SAP30, stronger effect = lower value
[19] = S. cerevisiae deletion strains, locus YMR307W, strain GAS1, stronger effect = lower value
[20] = S. cerevisiae deletion strains, locus YNL153C, strain GIM3, stronger effect = lower value
[21] = S. cerevisiae deletion strains, locus YNL298W, strain CLA4 (second series), stronger effect = lower value
[22] = S. cerevisiae deletion strains, locus YNL322C, strain KRE1, stronger effect = lower value
[23] = S. cerevisiae deletion strains, locus YNR030W, strain Alg12, stronger effect = lower value
[24] = S. cerevisiae deletion strains, locus YPL055C, strain LGE1, stronger effect = lower value
[25] = S. cerevisiae deletion strains, locus YPL241C, strain CIN2, stronger effect = lower value
[26] = S. cerevisiae deletion strains, locus YPR135W, strain CTF4, stronger effect = lower value

Q: For `COc1ccc(-c2c(C(=O)O)sc(SC)c2C#N)cc1`, which normalized growth (S. cerevisiae deletion strains, locus YAL013W, strain DEP1, stronger effect = lower value) is on record?
A: Its normalized growth is 0.996 (inactive).

Q: What about the normalized growth [1] of the same compound?
A: The normalized growth was 0.998 (inactive).

Q: And the normalized growth [2]?
A: The normalized growth was 0.989 (inactive).

Q: What about the normalized growth [3] of the same compound?
A: Its normalized growth is 1.01 (inactive).

Q: And the normalized growth [4]?
A: Its normalized growth is 1.01 (inactive).

Q: And the normalized growth [5]?
A: The normalized growth was 1.07 (inactive).

Q: What about the normalized growth [6] of the same compound?
A: The normalized growth was 1.01 (inactive).

Q: And the normalized growth [7]?
A: The normalized growth was 1.01 (inactive).

Q: What about the normalized growth (S. cerevisiae deletion strains, locus YGR229C, strain SMI1, stronger effect = lower value) of the same compound?
A: Its normalized growth is 1 (inactive).

Q: And the normalized growth [8]?
A: The normalized growth was 1.01 (inactive).

Q: What about the normalized growth [9] of the same compound?
A: The normalized growth was 0.997 (inactive).

Q: And the normalized growth [10]?
A: Its normalized growth is 0.981 (inactive).

Q: And the normalized growth [11]?
A: The normalized growth was 1.01 (inactive).

Q: What about the normalized growth (S. cerevisiae deletion strains, locus YKL190W, strain CNB1, stronger effect = lower value) of the same compound?
A: The normalized growth was 1.01 (inactive).

Q: What about the normalized growth [12] of the same compound?
A: The normalized growth was 1.03 (inactive).

Q: And the normalized growth [13]?
A: The normalized growth was 0.994 (inactive).

Q: And the normalized growth [14]?
A: The normalized growth was 1.05 (inactive).

Q: And the normalized growth [15]?
A: The normalized growth was 1.04 (inactive).

Q: What about the normalized growth [16] of the same compound?
A: Its normalized growth is 1.02 (inactive).

Q: What about the normalized growth [17] of the same compound?
A: The normalized growth was 1 (inactive).

Q: What about the normalized growth [18] of the same compound?
A: Its normalized growth is 1.04 (inactive).

Q: What about the normalized growth [19] of the same compound?
A: Its normalized growth is 1.06 (inactive).

Q: What about the normalized growth [20] of the same compound?
A: The normalized growth was 0.992 (inactive).

Q: What about the normalized growth [21] of the same compound?
A: The normalized growth was 1 (inactive).

Q: What about the normalized growth [22] of the same compound?
A: Its normalized growth is 1 (inactive).

Q: What about the normalized growth [23] of the same compound?
A: The normalized growth was 1.01 (inactive).

Q: And the normalized growth [24]?
A: The normalized growth was 1.1 (inactive).

Q: What about the normalized growth [25] of the same compound?
A: Its normalized growth is 1.01 (inactive).

Q: What about the normalized growth [26] of the same compound?
A: The normalized growth was 0.964 (inactive).

Q: Which results are given for `CSc1sc(-c2ccn[nH]2)c(-c2ccccc2)c1C#N`?
A: normalized growth (S. cerevisiae deletion strains, locus YAR019C, strain CDC15, stronger effect = lower value): 0.982 (inactive); normalized growth (S. cerevisiae deletion strains, locus YBL105C, strain PKC1, stronger effect = lower value): 0.981 (inactive); normalized growth (S. cerevisiae deletion strains, locus YBR135W, strain CKS1, stronger effect = lower value): 0.975 (inactive); normalized growth (S. cerevisiae deletion strains, locus YBR136W, strain MEC1, stronger effect = lower value): 0.975 (inactive); normalized growth (S. cerevisiae deletion strains, locus YBR160W, strain CDC28, stronger effect = lower value): 0.992 (inactive); normalized growth [1]: 0.941 (inactive); normalized growth [2]: 0.981 (inactive); normalized growth (S. cerevisiae deletion strains, locus YDL017W, strain CDC7, stronger effect = lower value): 0.994 (inactive); normalized growth (S. cerevisiae deletion strains, locus YDL028C, strain MPS1, stronger effect = lower value): 0.983 (inactive); normalized growth [3]: 0.968 (inactive) and 0.962 (inactive); normalized growth (S. cerevisiae deletion strains, locus YDL108W, strain KIN28, stronger effect = lower value): 0.977 (inactive); normalized growth (S. cerevisiae deletion strains, locus YDL132W, strain cdc53, stronger effect = lower value): 0.972 (inactive); normalized growth [4]: 0.732 (active); normalized growth (S. cerevisiae deletion strains, locus YDL214C, strain PRR2, stronger effect = lower value): 0.997 (inactive); normalized growth (S. cerevisiae deletion strains, locus YDR052C, strain DBF4, stronger effect = lower value): 0.989 (inactive); normalized growth (S. cerevisiae deletion strains, locus YDR054C, strain cdc34, stronger effect = lower value): 0.988 (inactive); normalized growth [5]: 0.974 (inactive); normalized growth (S. cerevisiae deletion strains, locus YDR226W, strain ADK1, stronger effect = lower value): 0.976 (inactive); normalized growth (S. cerevisiae deletion strains, locus YDR477W, strain SNF1, stronger effect = lower value): 0.984 (inactive); normalized growth [6]: 0.827 (active); normalized growth (S. cerevisiae deletion strains, locus YER123W, strain YCK3, stronger effect = lower value): 0.976 (inactive); normalized growth (S. cerevisiae deletion strains, locus YER133W, strain GLC7, stronger effect = lower value): 0.987 (inactive); normalized growth (S. cerevisiae deletion strains, locus YFL009W, strain cdc4, stronger effect = lower value): 0.97 (inactive); normalized growth (S. cerevisiae deletion strains, locus YFL029C, strain CAK1, stronger effect = lower value): 0.975 (inactive); normalized growth (S. cerevisiae deletion strains, locus YFR003C, strain YPI1, stronger effect = lower value): 0.976 (inactive); normalized growth (S. cerevisiae deletion strains, locus YFR019W, strain FAB1, stronger effect = lower value): 0.973 (inactive); normalized growth (S. cerevisiae deletion strains, locus YFR028C, strain CDC14, stronger effect = lower value): 0.974 (inactive); normalized growth (S. cerevisiae deletion strains, locus YGR040W, strain KSS1, stronger effect = lower value): 0.998 (inactive); normalized growth (S. cerevisiae deletion strains, locus YGR052W, strain FMP48, stronger effect = lower value): 0.998 (inactive); normalized growth [7]: 0.941 (inactive); normalized growth (S. cerevisiae deletion strains, locus YGR092W, strain DBF2, stronger effect = lower value): 1 (inactive); normalized growth [8]: 0.599 (active) and 1.06 (inactive); normalized growth (S. cerevisiae deletion strains, locus YHR079C, strain IRE1, stronger effect = lower value): 1.09 (inactive); normalized growth (S. cerevisiae deletion strains, locus YHR082C, strain KSP1, stronger effect = lower value): 1.03 (inactive); normalized growth [9]: 0.914 (inactive); normalized growth (S. cerevisiae deletion strains, locus YHR205W, strain SCH9, stronger effect = lower value): 0.997 (inactive); normalized growth (S. cerevisiae deletion strains, locus YIL147C, strain SLN1, stronger effect = lower value): 0.979 (inactive); normalized growth (S. cerevisiae deletion strains, locus YJL095W, strain BCK1, stronger effect = lower value): 0.974 (inactive); normalized growth (S. cerevisiae deletion strains, locus YJL128C, strain PBS2, stronger effect = lower value): 0.957 (inactive); normalized growth (S. cerevisiae deletion strains, locus YJL157C, strain FAR1, stronger effect = lower value): 0.986 (inactive); normalized growth (S. cerevisiae deletion strains, locus YJR016C, strain ILV3, stronger effect = lower value): 0.978 (inactive); normalized growth [10]: 0.969 (inactive); normalized growth (S. cerevisiae deletion strains, locus YJR066W, strain TOR1 (second series), stronger effect = lower value): 0.92 (inactive); normalized growth (S. cerevisiae deletion strains, locus YJR066W, strain TOR1, stronger effect = lower value): 1.04 (inactive); normalized growth [11]: 0.944 (inactive); normalized growth (S. cerevisiae deletion strains, locus YKL048C, strain ELM1, stronger effect = lower value): 0.984 (inactive); normalized growth (S. cerevisiae deletion strains, locus YKL067W, strain YNK1, stronger effect = lower value): 0.992 (inactive); normalized growth (S. cerevisiae deletion strains, locus YKL101W, strain HSL1, stronger effect = lower value): 0.976 (inactive); normalized growth (S. cerevisiae deletion strains, locus YKL193C, strain SDS22, stronger effect = lower value): 0.983 (inactive); normalized growth (S. cerevisiae deletion strains, locus YKL203C, strain TOR2, stronger effect = lower value): 1.04 (inactive); normalized growth [12]: 0.846 (inactive); normalized growth [13]: 0.975 (inactive); normalized growth [14]: 0.437 (active); normalized growth (S. cerevisiae deletion strains, locus YLR113W, strain HOG1, stronger effect = lower value): 0.861 (active); normalized growth (S. cerevisiae deletion strains, locus YLR133W, strain CKI1, stronger effect = lower value): 0.968 (inactive); normalized growth [15]: 0.991 (inactive); normalized growth (S. cerevisiae deletion strains, locus YLR403W, strain SFP1, stronger effect = lower value): 0.982 (inactive); normalized growth (S. cerevisiae deletion strains, locus YML070W, strain DAK1, stronger effect = lower value): 0.984 (inactive); normalized growth [16]: 0.789 (active); normalized growth (S. cerevisiae deletion strains, locus YMR001C, strain CDC5, stronger effect = lower value): 0.993 (inactive); normalized growth (S. cerevisiae deletion strains, locus YMR205C, strain PFK2 (second series), stronger effect = lower value): 0.97 (inactive); normalized growth [17]: 0.955 (inactive); normalized growth [18]: 0.939 (inactive); normalized growth (S. cerevisiae deletion strains, locus YMR277W, strain FCP1, stronger effect = lower value): 0.984 (inactive); normalized growth [19]: 0.508 (active); normalized growth (S. cerevisiae deletion strains, locus YNL006W, strain LST8, stronger effect = lower value): 1 (inactive); normalized growth (S. cerevisiae deletion strains, locus YNL020C, strain ARK1, stronger effect = lower value): 0.996 (inactive); normalized growth [20]: 0.979 (inactive); normalized growth (S. cerevisiae deletion strains, locus YNL161W, strain CBK1, stronger effect = lower value): 0.991 (inactive); normalized growth (S. cerevisiae deletion strains, locus YNL183C, strain NPR1, stronger effect = lower value): 1 (inactive); normalized growth (S. cerevisiae deletion strains, locus YNL207W, strain RIO2, stronger effect = lower value): 0.96 (inactive); normalized growth (S. cerevisiae deletion strains, locus YNL222W, strain SSU72, stronger effect = lower value): 0.977 (inactive); normalized growth [21]: 0.735 (active); normalized growth (S. cerevisiae deletion strains, locus YNL307C, strain MCK1 (second series), stronger effect = lower value): 1.01 (inactive); normalized growth [22]: 0.965 (inactive); normalized growth [23]: 0.753 (active); normalized growth (S. cerevisiae deletion strains, locus YOL078W, strain AVO1, stronger effect = lower value): 0.981 (inactive); normalized growth (S. cerevisiae deletion strains, locus YOL136C, strain PFK27, stronger effect = lower value): 0.956 (inactive); normalized growth (S. cerevisiae deletion strains, locus YOR061W, strain CKA2, stronger effect = lower value): 0.986 (inactive); normalized growth (S. cerevisiae deletion strains, locus YOR119C, strain RIO1, stronger effect = lower value): 1.02 (inactive); normalized growth (S. cerevisiae deletion strains, locus YOR231W, strain MKK1, stronger effect = lower value): 0.965 (inactive); normalized growth (S. cerevisiae deletion strains, locus YOR329C, strain SCD5, stronger effect = lower value): 0.995 (inactive); normalized growth (S. cerevisiae deletion strains, locus YPL031C, strain PHO85, stronger effect = lower value): 0.989 (inactive); normalized growth [24]: 0.875 (inactive); normalized growth (S. cerevisiae deletion strains, locus YPL153C, strain RAD53, stronger effect = lower value): 0.971 (inactive); normalized growth (S. cerevisiae deletion strains, locus YPL204W, strain HRR25, stronger effect = lower value): 0.958 (inactive); normalized growth (S. cerevisiae deletion strains, locus YPL209C, strain IPL1, stronger effect = lower value): 0.978 (inactive); normalized growth [25]: 0.758 (active); normalized growth (S. cerevisiae deletion strains, locus YPL256C, strain CLN2, stronger effect = lower value): 1.04 (inactive); normalized growth (S. cerevisiae deletion strains, locus YPR025C, strain CCL1, stronger effect = lower value): 0.989 (inactive); normalized growth (S. cerevisiae deletion strains, locus YPR106W, strain ISR1, stronger effect = lower value): 0.986 (inactive); normalized growth (S. cerevisiae deletion strains, locus YPR111W, strain DBF20, stronger effect = lower value): 0.954 (inactive); normalized growth [26]: 0.69 (inactive); normalized growth (S. cerevisiae deletion strains, strain NNK1, stronger effect = lower value): 0.966 (inactive); normalized growth (S. cerevisiae deletion strains, strain TSCII, stronger effect = lower value): 0.984 (inactive); normalized growth (S. cerevisiae strains, strain wild type, stronger effect = lower value): 0.911 (active)
